# Source: PubChem
# Tau fluor cs: counter-screen for tau fibril formation inhibitors | Potency, µM (highest dose often 57.7 µM), for inactives: top-dose activity change, negative = decrease | tau K18 P301L Alexa594 fluorescence, heparin fibrillization | 0.93% of 280,000 active | AID 1463; also: potency is read from the fitted curve at half-maximal effect; nearly all actives have a fitted effect of over 55% in size
#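 Human K18 P301L tau (15 uM unlabeled plus 0.24 uM Alexa 594-labeled, final) in 100 mM sodium acetate pH 7 was mixed with compound and 20 uM heparin and incubated 6 hr at 37 C.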
# FBPA coupling cs: inhibits coupling enzyme system, counter-screen for aldolase hits | coupling enzyme system counterscreen, AmpLite Red fluorescence | activity change, negative = inhibition, % at 58.2 µM, hits read low | 0.67% of 290,000 active | AID 2472; in the data active = activity change below about -30%
#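 Counterscreen of the coupled detection system alone, without aldolase: glyceraldehyde-3-phosphate coupling enzymes plus AmpLite Red readout. Compounds at 57.5 uM final, 10 min RT preincubation, 20 min RT reaction, fluorescence 525/598 nm.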
# Sfp inh: blocks B. subtilis Sfp PPTase activity. Q9F4F7. Biochemical Sfp PPTase activity, qHTS. Potency, µM, inactives show largest response in the series, negative = inhibition, hits mostly inhibitors. 3.5% of 310,000 active;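 also: the enzyme is Sfp with the accession as filed and its product quenches rhodamine fluorescence; potency is read from the fitted curve at half-maximal effect; 0% = enzyme reaction without inhibitor and -100% = no enzyme wells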
#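 Sfp 15 nM + cpd, 15 min RT; start w/ rhodamine-CoA 5 uM, BHQ-2-YbbR 12.5 uM (final); 50 mM Hepes pH 7.6, 10 mM MgCl2, 0.01% NP-40, 0.01% BSA; read 525/598 nm at 0 and 30 min.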
# Tau FP inhib: tau fibrillization inhibition (FP). P10636. Potency, µM (titrated, usually from 57.7 µM), for the others: at the highest dose activity, negative = inhibition, most hits filed as inhibitors. K18 P301L tau heparin fibrillization, Alexa594 FP, 6 h. 0.39% of 280,000 active. AID 1468; also: potency is read from the fitted curve at half-maximal effect; nearly all actives have a fitted effect of over 55% in size
# Target sequence (P10636 561-689 P618L limits assumed): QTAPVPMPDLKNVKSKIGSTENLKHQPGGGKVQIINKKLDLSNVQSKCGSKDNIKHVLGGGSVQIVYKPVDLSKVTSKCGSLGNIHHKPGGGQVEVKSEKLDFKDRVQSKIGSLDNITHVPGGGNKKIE
#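 FP of Alexa 594-tau after heparin (20 uM) induction. Substrate: human K18 P301L, 15 uM unlabeled, 0.24 uM labeled. Buffer 100 mM sodium acetate pH 7. 6 hr, 37 C.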
# Tau fibril ThT: blocks human tau fibril formation measured by thioflavin T; P10636; recombinant tau K18 P301L, heparin-induced fibrillization, ThT fluorescence; Potency, µM (highest dose often 57.4 µM), for the others: at the highest dose activity, negative = inhibition, usual class: inhibitors; 2.1% of 270,000 active; AID 1460; also: potency is read from the fitted curve at half-maximal effect; nearly all actives have a fitted effect of over 55% in size
#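 ThT emission at 510 nm, taken 1 hr after adding 30 uM dye, quantifies aggregates formed when 20 uM heparin acts on human tau K18 P301L for 6 hr at 37 C.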
# * marks the source's active call; other numbers are inactive results; ? = inconclusive; / = no result given; ! = a repeat was not active; [ ] = remark or other dose. Shown are actives, neighbours in structure and some others; about 5.2% of the full set was active somewhere. Unless noted, calls follow the shape of the dose curve; as a rule, active = well fitted curve in the direction sought with a large enough effect; inconclusive = small, poorly fitted or top-dose-only effect, or another doubt; inactive = no such curve, though single readings can be large; an effect the other way counts as inactive or inconclusive. Unless noted, % is scaled to controls: 0 for no effect and ±100 for the full control effect.
SMILES,Tau fluor cs,FBPA coupling cs,Sfp inh,Tau FP inhib,Tau fibril ThT
Cc1oc2c(c1C(=O)N1CCC(C)CC1)C(=O)c1ccccc1C2=O,-17%,-46*,-22%,0%,-11%
Oc1[nH]c2ccc(Br)cc2c1N=NC(=S)NCC1CCCO1 (stereo not drawn),14µM*[quencher],-5,-11%,6%,16µM*
CN1C(=S)N(c2cccnc2)C(=O)/C1=C\c1ccc(N(C)C)cc1,?,-7,?,2%,4µM*
COc1ccc(-c2nc(/C=C3\C(C)=Nc4ccccc43)c(O)o2)cc1,8.9µM*[quencher],-5,?,?,4µM*
COc1ccc(CNC(=O)c2ccc3c(c2)NC(=O)C(C)S3)cc1 (stereo not drawn),-23%,-2,22µM*,?,?
COCCCn1c(-c2ccco2)nc2ccccc2c1=O,-2%,0,17%,7%,-9%
CC(O)CNCCOc1ccccc1-c1ccccc1 (stereo not drawn),-1%,-17,71µM*,2%,-6%
Cc1[nH]c2ccccc2c1N=Nc1cccc(C(=O)O)c1,-23%,7,2%,12%,7.9µM*
O=S(=O)(c1cccc(NC(=S)Nc2ccc(Br)cc2Cl)c1)N1CCOCC1,-26%,-2,45µM*,?,3%
COCCCNCCOc1ccccc1-c1ccccc1,9%,-1,-11%,2%,1%
COc1ccccc1/C=C/C(=O)Nc1cccnc1Cl,/,1,5%,/,/
Cc1cc(NC(=O)CN2C(=O)CSc3ccc(S(=O)(=O)N(C)C)cc32)ccc1Br,?,/,/,-12%,3%
COc1cc(C)c(N)cc1C(C)C,-5%,1,27%,-4%,-6%
CCOc1ccccc1Nc1nc(-c2cccc(Cl)c2)c2c(n1)-c1ccccc1OC2,?,/,/,11%,?
CC(=O)c1c(C)[nH]c(C(=O)Nc2ccc(C)c(S(=O)(=O)N(C)C)c2)c1C,-3%,0,-17%,-12%,1%
O=C(O)/C(=C\c1cn(-c2ccccc2)nc1-c1ccc(Cl)cc1)NC(=O)c1ccccc1,8%,-4,29%,4%,4%
Cc1cc(N)n2ncc(-c3cccc(Br)c3)c2n1,16µM*[quencher],-1,5%,2%,?
COc1cccc(Nc2nc(N)c([N+](=O)[O-])c(NCc3ccccc3)n2)c1,16µM*[quencher],-3,-7%,?,?
COc1cc(-c2nc3cnccn3c2Nc2ccc3c(c2)OCCO3)ccc1O,?,0,-10%,9%,?
COC(=O)C/C=C/C(C)C(OC)c1ccccc1Br (stereo not drawn),-13%[11.6 µM],-1,15%,0%[11.6 µM],-13%[11.5 µM]
COc1ccc(Cn2c(CO)cnc2SCc2ccc(F)cc2)cc1,-5%,/,/,-5%,-5%
CCN(CC)CCN(C(=O)c1ccc(S(=O)(=O)N2CCCCC2)cc1)c1nc2cc3c(cc2s1)OCO3,-10%,-1,7%,-6%,-5%
Cc1ccc(S(=O)(=O)N2CCOCC2)cc1NC(=O)CSc1n[nH]c(N)n1,2%,-1,20%,1%,5%
Cc1ccccc1Cn1cnc2nc3c(cc2c1=O)CC(C)CC3 (stereo not drawn),-2%,/,/,-2%,-1%
COc1cc(/C=N/Nc2nc3ccccc3[nH]c2=O)ccc1O,-29%,0,0%,-1%,?
SMILES,Tau fluor cs,FBPA coupling cs,Sfp inh,Tau FP inhib,Tau fibril ThT
O=c1c(S(=O)(=O)c2ccccc2)cn(Cc2cccc(F)c2)c2cc(N3CCOCC3)c(F)cc12,-11%,/,/,1%,-7%
Cc1cc(-c2n[nH]c(=S)n2/N=C/C(Cl)=C/c2ccccc2)n[nH]1,-21%,1,50µM*,-6%,?
O=C(CN1CCCc2ccccc21)NC(=O)NCc1ccco1,-20%,-9,35µM*,10%,-14%
Brc1ccc(Nc2c3c(nc4nncn24)CCC3)cc1,-6%,/,/,-3%,?
S=c1[nH]nc(-c2ccncc2)n1/N=C/C=C/c1ccco1,-23%,-10,45µM*,-4%,?
Cc1cccc(N=N/C(=C\O)C(=O)c2ccc(Br)cc2)c1,-22%,1,-12%,0%,22µM*
Cc1ccc(CN2CCSc3ccc(C(=O)N4CCN(c5ccc(Cl)cc5)CC4)cc32)cc1,-24%,/,/,7%,?
CCC(=O)N1CCc2cc(Br)cc(S(=O)(=O)N3CCN(c4ccc(C)cc4)C(C)C3)c21 (stereo not drawn),-22%,/,/,0%,-13%
Cc1c(NC(=O)CN2CCN(c3ccc(O)cc3)CC2)c(=O)n(-c2ccccc2)n1C,-18%,-22,22µM*,?,?
Cc1ccc(-c2[nH]nc3c2C(c2cccnc2)C(C#N)=C(N)O3)cc1 (stereo not drawn),-16%,-42*,-1%,0%,-14%
CCCCCCOc1ccc(/C(C)=N/NC2=NCCN2)cc1,/,0,56µM*,/,/
COc1ccc(OC)c(NC(=O)Cn2c(=O)c3cccn3c3ccccc32)c1,?,/,/,3.2µM*,?
CCCCCCCCCCCCC/C=C/[C@@H](O)[C@@H](N)CO,-11%,4,79µM*!,6%,?
CCn1c(SCC(=O)N/N=C/c2ccc(C)o2)nnc1-c1ccc(C)cc1,-8%,5,?,1%,?
CN(C)c1ccc(/C=C/c2ccc3ccccc3[n+]2C)cc1,0.5µM*[fluorescent],-5,-22%,11%,0.56µM*
Fc1ccc(NC(=S)Nc2cccnc2)cc1Cl,?,-6,28µM*,?,-4%
CCc1ccc(NC(=O)CSC2=C(C#N)C(c3ccco3)C3=C(CCCC3=O)N2)cc1 (stereo not drawn),?,0,-5%,-10%,-13%
COC(=O)c1c(NC(=O)CCCC(=O)O)sc(C)c1C,2%,8,19%,-11%,-3%
Cc1ccccc1C(=O)Nc1ccc2c(C#N)c3nc4ccccc4nc3n2c1,?,-19,56µM*,-9%,5µM*
COC(=O)c1ccc(N=Nc2ccccc2)cc1,-10%,2,11%,-1%,14µM*
CC[C@H](C)[C@H](NC(=O)CNC(=O)[C@@H](NC(=O)[C@@H](NC(=O)[C@H](Cc1ccc(O)cc1)NC(=O)[C@H](CC(C)C)NC(=O)[C@H](C)NC(=O)[C@H](CCC(N)=O)NC(=O)CNC(=O)[C@@H]1CCCN1C(=O)CNC(=O)[C@H](Cc1ccccc1)NC(=O)[C@H](Cc1cnc[nH]1)NC(=O)[C@@H](NC(=O)CNC(=O)[C@H](CCCNC(=N)N)NC(=O)[C@H](CCCNC(=N)N)NC(=O)[C@@H](NC(=O)[C@H](CC(N)=O)NC(=O)[C@@H](N)CS)[C@@H](C)O)[C@@H](C)CC)[C@@H](C)O)[C@@H](C)O)C(=O)O,/,1,-15%,/,/
COc1ccccc1CN1CCC2(CC1)CCN(C(=O)c1csnn1)CC2,/,2,-19%,/,/
CC(=O)c1ccc(C(=O)N(Cc2cccnc2)c2nc3c(C)c(C)ccc3s2)cc1,-18%,/,/,-5%,?
Cc1cccc(NC(=O)c2sc3nc(N)c(C#N)cc3c2N)c1,?,-6,-12%,?,?
O=C(NCc1ccco1)c1cc2c(s1)CSC2,-18%,-4,-78%,?,28µM*
O=C(N/N=C\C=C\c1ccco1)C1COc2ccccc2O1 (stereo not drawn),-3%,-8,40µM*,-5%,/
CCCOc1ccc(/C=C2/C(=O)ON=C2C)cc1OCC,/,-2,?,/,/
CCc1ccc2occ(CC(=O)Nc3ccccc3C(F)(F)F)c2c1,5%,/,/,-8%,13%
